# Test results as given in PubChem BioAssay (EPA / NIEHS).
# Inconclusive results are not listed. The source made the active and inactive calls. Rule for the calls, unless noted: active = hit-call score of the fitted dose curve at least 0.9, where 1 is the maximum; inactive = score below 0.9.
# Key:
# [1] = ATG_DR4_LXR_CIS: Attagene CIS-FACTORIAL HepG2 Assay for human Liver X Receptor (LXR), DR4 submotif (AID 2282929); conditions: HepG2 Attagene DR4 cis-reporter, mRNA transcription; actives raise or lower the signal
# Outline: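 Fluorescence intensity of labelled reporter cDNA fragments, separated by capillary electrophoresis, gives the signal. HepG2 cells bearing cis-regulated reporter constructs were treated 24 h; activity fitted bidirectionally relative to DMSO negative control.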
# [2] = biological target: Transcription factor E2F1 (Homo sapiens) (UniProt Q01094); test: ATG_E2F_CIS: Attagene CIS-FACTORIAL HepG2 Assay for human E2F Transcription Factor 1 (AID 2282935); conditions: HepG2 Attagene cis-reporter, E2F reporter RNA transcripts; actives raise or lower the signal
# Outline: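 Cis-element reporter mRNA induction in transiently transfected HepG2, 24 h exposure. Activity fitted in both directions relative to DMSO negative control.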
# [3] = ATG_M_19_CIS: Attagene CIS-FACTORIAL HepG2 Assay for M19 Transcription Factor (Internal Marker) (AID 2282939); conditions: HepG2 Attagene CIS-FACTORIAL M19 internal marker reporter; actives raise or lower the signal
# Outline: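 HepG2 cells transiently transfected with cis-regulated multiplexed reporter units, dosed 24 h. Reporter mRNA quantified by RT-PCR and capillary electrophoresis; internal background marker fitted bidirectionally versus DMSO.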
# [4] = biological target: Hepatocyte nuclear factor 3-beta (Homo sapiens) (UniProt Q9Y261); test: ATG_FoxA2_CIS: Attagene CIS-FACTORIAL HepG2 Assay for human Forkhead box A2 (FOXA2) (AID 2282942); conditions: HepG2 cis-reporter transcription factor activity, 24 h; actives raise or lower the signal
# Outline: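 Reporter transcript induction is measured by fluorescence after capillary electrophoresis of RT-PCR products from HepG2 cells exposed 24 h. Cis-regulated reporter units report endogenous factor activity; curves fitted both directions against DMSO.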
# [5] = biological target: Hypoxia-inducible factor 1-alpha (Homo sapiens) (UniProt Q16665); test: ATG_HIF1a_CIS: Attagene CIS-FACTORIAL HepG2 Assay for human Hypoxia Inducible Factor 1 (HIF1A) (AID 2282951); conditions: HepG2 Attagene cis-factorial HIF1a reporter transcription; actives raise or lower the signal
# Outline: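 Fluorescence intensity of capillary-separated, 6-FAM-labelled reporter amplicons gives mRNA induction in HepG2 cells carrying transfected cis-promoter reporter units; cells exposed 24 h, responses fitted up or down from DMSO.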
# [6] = biological target: Hepatocyte nuclear factor 6 (Homo sapiens) (UniProt Q9UBC0); test: ATG_HNF6_CIS: Attagene CIS-FACTORIAL HepG2 Assay for human Hepatocyte Nuclear Factor 6 (HNF6) (AID 2282952); conditions: HepG2 Attagene cis-factorial HNF6 reporter transcription; actives raise or lower the signal
# Outline: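 HepG2 cells transiently transfected with cis-element-driven multiplexed reporter units measuring endogenous transcription factor activity. After 24 h exposure, reporter mRNA quantified by RT-PCR, FAM-labelled fragments and capillary electrophoresis; bidirectional fitting versus DMSO.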
# [7] = biological target: Heat shock factor protein 1 (Homo sapiens) (UniProt Q00613); test: ATG_HSE_CIS: Attagene CIS-FACTORIAL HepG2 Assay for human Heat Shock Transcription Factor 1 (HSE) (AID 2282953); conditions: HepG2 HSE cis-reporter, Attagene RNA transcription; actives raise or lower the signal
# Outline: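 HepG2 cells transfected with cis-promoter reporter units sensing endogenous transcription factor activity; reporter mRNA quantified 24 h post-dose by RT-PCR and capillary electrophoresis of 6-FAM-labelled products. Bidirectional fitting against DMSO.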
# [8] = ATG_RORE_CIS: Attagene CIS-FACTORIAL HepG2 Assay for human RAR-related Orphan Receptor Element (RORE) (AID 2282959); conditions: HepG2 Attagene cis-factorial RORE reporter, mRNA; actives raise or lower the signal
# Outline: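 Endogenous factor activity at a cis response element is read as reporter transcript levels in HepG2 cells, 24 h post-dose. Transcripts are quantified by RT-PCR with capillary electrophoresis, and data fitted in both directions against DMSO.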
# [9] = ATG_TGFb_CIS: Attagene CIS-FACTORIAL HepG2 Assay for human Transforming Growth Factor (TGF) (AID 2282967); conditions: HepG2 Attagene CIS TGFb reporter, mRNA transcription; actives raise or lower the signal
# Outline: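 HepG2 cells transiently transfected with cis-promoter-driven multiple reporter units measure endogenous TF activity; reporter mRNA quantified at 24 h by RT-PCR, FAM labeling, HpaI digestion and capillary electrophoresis. Bidirectional fit vs DMSO.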
# [10] = ATG_VDRE_CIS: Attagene CIS-FACTORIAL HepG2 Assay for human Vitamin D Receptor Element (VDRE) (AID 2282968); conditions: HepG2 VDRE cis-reporter transcription, actives raise or lower the signal
# Outline: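 Reporter mRNA induction, quantified by capillary electrophoresis of fluorescently labelled RT-PCR products, was read 24 h after dosing HepG2 cells carrying transiently transfected cis-regulated reporter units; gain or loss relative to DMSO.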
# [11] = ATG_NFI_CIS: Attagene CIS-FACTORIAL HepG2 Assay for human Nuclear Factor I (NFI) (AID 2282989); conditions: HepG2 cis-regulatory reporter, NFI response element transcription; actives raise or lower the signal
# Outline: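 Endogenous TF activity in HepG2 cells transiently transfected with cis-element-driven multiplexed reporter units, read 24 h after dosing. Reporter mRNA quantified by RT-PCR, 6-FAM labelling, HpaI digestion and capillary electrophoresis; bidirectional fit versus DMSO.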
# [12] = biological target: Myc proto-oncogene protein (Homo sapiens) (UniProt P01106); test: ATG_Myc_CIS: Attagene CIS-FACTORIAL HepG2 Assay for human Myelocytomatosis (Myc) Proto-Oncogene Transcription Factor (AID 2282990); conditions: HepG2, Attagene cis-reporter transcription factor activity; actives raise or lower the signal
# Outline: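 After 24 h chemical treatment of HepG2 cells carrying multiplexed cis-regulated reporter constructs, reporter transcripts quantified by RT-PCR and capillary electrophoresis of fluorescent fragments. Gain or loss fitted against DMSO baseline.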
# [13] = ATG_NRF2_ARE_CIS: Attagene CIS-FACTORIAL HepG2 Assay for human Nuclear Factor Erythroid 2 Related Factor 2 (NFR2) response to Antioxidant Response Elements (ARE) (AID 2282992); conditions: HepG2 Attagene ARE/NRF2 reporter, transcription factor activity; actives raise or lower the signal;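 for AC50: reporter mRNA level measured by RT-PCR and capillary electrophoresis fluorescence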
# Outline: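 HepG2 cells transiently transfected with multiplexed cis-regulated reporter transcription units measure endogenous transcription factor activity. Reporter mRNA at 24 h is quantified by RT-PCR, fluorescent labelling and capillary electrophoresis, with bidirectional fitting relative to DMSO.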
# [14] = biological target: Cellular tumor antigen p53 (Homo sapiens) (UniProt P04637); test: ATG_p53_CIS: Attagene CIS-FACTORIAL HepG2 Assay for human p53 Transcription Factor (AID 2282994); conditions: HepG2 p53 cis-element reporter, Attagene mRNA; actives raise or lower the signal
# Outline: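 HepG2 cells transiently transfected with multiplexed cis-regulated reporter transcription units read endogenous TF activity. After 24 h compound exposure, reporter mRNA was quantified by RT-PCR, fluorescent labelling, HpaI digestion and capillary electrophoresis; bidirectional fits versus DMSO baseline.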
# [15] = biological target: Nuclear receptor subfamily 1 group I member 2 (Homo sapiens) (UniProt O75469); test: ATG_PXR_TRANS: Attagene TRANS-FACTORIAL HepG2 Assay for human Pregnane X Receptor (PXR) (AID 2283008; active = hit-call score of the fitted dose curve at least 0.9, where 1 is the maximum)
# Outline: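 HepG2 cells transiently transfected with multiple reporter units, here a PXR-GAL4 chimera driving a GAL4-UAS reporter; 24 h compound exposure. Reporter mRNA measured by RT-PCR, FAM labelling and capillary electrophoresis; gain of signal fitted against DMSO baseline.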
# [16] = ATG_Sox_CIS: Attagene CIS-FACTORIAL HepG2 Assay for human SRY-box transcription factor (SOX) (AID 2282960); conditions: HepG2 Attagene cis-factorial SOX reporter, mRNA; actives raise or lower the signal
# Outline: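 Measures mRNA induction of a SOX1-associated reporter in HepG2 after 24 h dosing. Fluorescently labelled RT-PCR fragments are separated by capillary electrophoresis, and gain or loss relative to DMSO control is fitted.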
# [17] = ATG_TA_CIS: Attagene CIS-FACTORIAL HepG2 Assay for human TA Basal Promoter (AID 2282964); conditions: HepG2 Attagene CIS-factorial TA basal promoter reporter; actives raise or lower the signal
# Outline: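 HepG2 cells transiently transfected with multiple reporter units under cis promoter elements, reporting endogenous transcription factor activity; this endpoint tracks the TA basal promoter as background control. Reporter mRNA after 24 h dosing measured by RT-PCR/capillary electrophoresis; bidirectional fits versus DMSO.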
# [18] = ATG_CMV_CIS: Attagene CIS-FACTORIAL HepG2 Assay for human CMV (Internal Marker) (AID 2282928); conditions: HepG2 CMV promoter reporter, transcription factor profiling; actives raise or lower the signal;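 note: endpoint acts as a background internal control marker rather than a target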
# Outline: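 HepG2 cells transiently transfected with multiple cis-regulated reporter units; 24 h compound exposure. Reporter mRNA quantified by RT-PCR, 6-FAM primer-extension labeling, HpaI digestion and capillary electrophoresis; bidirectional fitting against DMSO baseline.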
# [19] = ATG_ISRE_CIS: Attagene CIS-FACTORIAL HepG2 Assay for human Interferon Regulatory Factor 1 (IRF1) binding to an Interferon-Stimulated Response Element (ISRE) (AID 2282948); conditions: HepG2 ISRE cis-reporter (Attagene), mRNA transcription readout; actives raise or lower the signal
# Outline: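 HepG2 cells transiently transfected with multiplexed cis-promoter reporter units; after 24 h compound exposure, reporter mRNA quantified by RT-PCR, FAM labelling, HpaI digestion and capillary electrophoresis. Bidirectional fit versus DMSO baseline.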
# [20] = ATG_M_06_TRANS: Attagene TRANS-FACTORIAL HepG2 Assay for M06 Transcription Factor (Internal Marker) (AID 2282983; active = hit-call score of the fitted dose curve at least 0.9, where 1 is the maximum); conditions: HepG2 Attagene TRANS M06 internal marker reporter
# Outline: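 HepG2 cells transiently transfected with GAL4-UAS multiple reporter units, dosed 24 h. Reporter RNA reverse-transcribed, PCR-amplified, 6-FAM-labeled, HpaI-digested and quantified by capillary electrophoresis; this internal-marker signal fitted upward relative to DMSO.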
# Heat shock factor protein 1 (Homo sapiens), sequence (Q00613 whole entry, looked up): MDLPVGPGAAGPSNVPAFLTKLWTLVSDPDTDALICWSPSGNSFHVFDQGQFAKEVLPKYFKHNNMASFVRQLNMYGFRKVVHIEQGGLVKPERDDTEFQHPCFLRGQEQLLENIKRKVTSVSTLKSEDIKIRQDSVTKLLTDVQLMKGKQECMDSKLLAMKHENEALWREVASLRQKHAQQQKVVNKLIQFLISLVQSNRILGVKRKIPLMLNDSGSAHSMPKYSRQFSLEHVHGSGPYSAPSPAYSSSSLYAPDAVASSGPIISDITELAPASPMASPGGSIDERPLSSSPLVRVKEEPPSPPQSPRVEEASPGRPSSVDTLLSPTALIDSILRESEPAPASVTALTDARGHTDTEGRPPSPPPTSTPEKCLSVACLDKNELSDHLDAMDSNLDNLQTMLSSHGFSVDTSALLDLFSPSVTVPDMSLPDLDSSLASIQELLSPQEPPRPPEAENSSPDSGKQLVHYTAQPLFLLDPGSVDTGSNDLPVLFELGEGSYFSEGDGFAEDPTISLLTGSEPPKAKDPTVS
# Hepatocyte nuclear factor 3-beta (Homo sapiens), sequence (Q9Y261 whole entry, looked up): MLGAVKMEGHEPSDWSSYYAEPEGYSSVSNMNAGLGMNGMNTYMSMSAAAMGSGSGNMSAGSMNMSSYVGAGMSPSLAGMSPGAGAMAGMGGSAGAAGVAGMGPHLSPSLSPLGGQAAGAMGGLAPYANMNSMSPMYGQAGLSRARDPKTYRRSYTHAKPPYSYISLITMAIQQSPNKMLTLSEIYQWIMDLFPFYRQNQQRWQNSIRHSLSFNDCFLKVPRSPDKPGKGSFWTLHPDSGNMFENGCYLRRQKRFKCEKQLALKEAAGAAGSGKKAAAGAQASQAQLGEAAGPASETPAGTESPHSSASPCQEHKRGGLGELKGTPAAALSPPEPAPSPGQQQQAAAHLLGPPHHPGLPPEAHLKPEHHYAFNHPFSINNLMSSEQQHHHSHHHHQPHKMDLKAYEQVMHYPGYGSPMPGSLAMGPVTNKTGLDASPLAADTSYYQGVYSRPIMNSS
# Transcription factor E2F1 (Homo sapiens), sequence (Q01094 whole entry, looked up): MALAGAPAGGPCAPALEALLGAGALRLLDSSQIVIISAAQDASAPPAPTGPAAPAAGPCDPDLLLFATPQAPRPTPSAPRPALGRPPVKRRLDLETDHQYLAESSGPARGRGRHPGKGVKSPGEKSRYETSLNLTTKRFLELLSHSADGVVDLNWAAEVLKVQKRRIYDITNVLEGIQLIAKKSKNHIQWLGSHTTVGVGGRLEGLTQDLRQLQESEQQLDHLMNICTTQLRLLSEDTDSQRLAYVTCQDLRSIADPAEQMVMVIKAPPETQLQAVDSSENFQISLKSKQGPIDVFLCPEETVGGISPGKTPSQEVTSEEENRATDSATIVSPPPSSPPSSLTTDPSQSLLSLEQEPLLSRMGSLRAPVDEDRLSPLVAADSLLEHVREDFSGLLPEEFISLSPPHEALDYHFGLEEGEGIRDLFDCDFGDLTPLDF
# Hepatocyte nuclear factor 6 (Homo sapiens), sequence (Q9UBC0 whole entry, looked up, the tested form may be a part): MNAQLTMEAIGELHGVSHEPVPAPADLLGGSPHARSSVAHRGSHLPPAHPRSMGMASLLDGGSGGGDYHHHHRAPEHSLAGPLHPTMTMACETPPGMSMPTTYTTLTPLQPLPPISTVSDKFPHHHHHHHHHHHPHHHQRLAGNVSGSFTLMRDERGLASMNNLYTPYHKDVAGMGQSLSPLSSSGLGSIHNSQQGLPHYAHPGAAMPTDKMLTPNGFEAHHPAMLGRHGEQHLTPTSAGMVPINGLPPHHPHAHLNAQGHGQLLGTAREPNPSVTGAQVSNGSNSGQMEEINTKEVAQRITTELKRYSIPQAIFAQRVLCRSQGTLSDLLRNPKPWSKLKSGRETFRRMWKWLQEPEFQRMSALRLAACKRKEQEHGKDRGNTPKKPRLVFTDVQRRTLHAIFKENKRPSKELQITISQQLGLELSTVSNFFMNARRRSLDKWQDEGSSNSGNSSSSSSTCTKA
# Myc proto-oncogene protein (Homo sapiens), sequence (P01106 whole entry, looked up, the tested form may be a part): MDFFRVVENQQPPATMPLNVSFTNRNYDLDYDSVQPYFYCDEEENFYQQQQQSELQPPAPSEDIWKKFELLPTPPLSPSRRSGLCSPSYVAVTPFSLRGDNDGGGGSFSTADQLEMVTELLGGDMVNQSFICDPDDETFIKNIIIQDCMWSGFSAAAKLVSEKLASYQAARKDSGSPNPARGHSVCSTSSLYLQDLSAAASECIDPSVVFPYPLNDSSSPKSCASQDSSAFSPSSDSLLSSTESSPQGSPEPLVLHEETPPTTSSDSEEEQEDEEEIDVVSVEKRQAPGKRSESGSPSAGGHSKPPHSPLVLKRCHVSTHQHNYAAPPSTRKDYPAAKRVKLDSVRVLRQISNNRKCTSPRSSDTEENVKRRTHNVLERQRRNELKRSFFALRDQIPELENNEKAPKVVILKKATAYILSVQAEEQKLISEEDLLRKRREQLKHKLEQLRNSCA
# Hypoxia-inducible factor 1-alpha (Homo sapiens), sequence (Q16665 whole entry, looked up): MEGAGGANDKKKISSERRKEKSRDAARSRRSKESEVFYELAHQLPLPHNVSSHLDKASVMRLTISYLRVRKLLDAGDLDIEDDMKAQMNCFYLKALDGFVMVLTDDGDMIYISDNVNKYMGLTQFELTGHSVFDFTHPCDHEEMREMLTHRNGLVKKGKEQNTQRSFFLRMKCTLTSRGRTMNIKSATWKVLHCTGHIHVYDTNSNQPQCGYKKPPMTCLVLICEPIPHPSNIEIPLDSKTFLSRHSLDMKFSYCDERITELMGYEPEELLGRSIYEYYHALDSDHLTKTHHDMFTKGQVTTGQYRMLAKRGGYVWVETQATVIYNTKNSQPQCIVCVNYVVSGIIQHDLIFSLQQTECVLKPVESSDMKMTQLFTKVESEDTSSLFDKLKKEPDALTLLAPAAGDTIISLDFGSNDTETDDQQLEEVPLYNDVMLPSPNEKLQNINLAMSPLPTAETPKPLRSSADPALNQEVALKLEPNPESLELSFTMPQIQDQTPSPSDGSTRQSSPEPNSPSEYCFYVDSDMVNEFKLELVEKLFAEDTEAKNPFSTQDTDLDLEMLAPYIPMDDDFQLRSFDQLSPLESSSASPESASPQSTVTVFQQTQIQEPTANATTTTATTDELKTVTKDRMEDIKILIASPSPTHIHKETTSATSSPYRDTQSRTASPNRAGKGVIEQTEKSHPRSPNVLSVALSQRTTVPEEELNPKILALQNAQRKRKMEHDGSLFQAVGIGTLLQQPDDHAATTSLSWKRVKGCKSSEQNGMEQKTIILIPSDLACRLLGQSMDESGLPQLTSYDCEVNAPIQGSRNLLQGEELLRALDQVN
# Nuclear receptor subfamily 1 group I member 2 (Homo sapiens), sequence (O75469 whole entry, looked up, the tested form may be a part): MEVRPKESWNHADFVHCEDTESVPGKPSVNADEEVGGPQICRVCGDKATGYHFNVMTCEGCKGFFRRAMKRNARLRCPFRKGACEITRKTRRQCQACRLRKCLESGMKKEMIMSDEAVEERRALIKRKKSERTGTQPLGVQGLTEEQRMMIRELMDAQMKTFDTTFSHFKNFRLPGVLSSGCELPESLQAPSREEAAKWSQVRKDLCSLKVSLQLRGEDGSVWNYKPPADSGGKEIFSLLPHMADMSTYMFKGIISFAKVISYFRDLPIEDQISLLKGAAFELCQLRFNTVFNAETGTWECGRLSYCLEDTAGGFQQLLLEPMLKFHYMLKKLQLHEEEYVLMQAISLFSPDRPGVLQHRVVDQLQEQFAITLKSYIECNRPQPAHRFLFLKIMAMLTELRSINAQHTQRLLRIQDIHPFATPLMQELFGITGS
# Cellular tumor antigen p53 (Homo sapiens), sequence (P04637 whole entry, looked up): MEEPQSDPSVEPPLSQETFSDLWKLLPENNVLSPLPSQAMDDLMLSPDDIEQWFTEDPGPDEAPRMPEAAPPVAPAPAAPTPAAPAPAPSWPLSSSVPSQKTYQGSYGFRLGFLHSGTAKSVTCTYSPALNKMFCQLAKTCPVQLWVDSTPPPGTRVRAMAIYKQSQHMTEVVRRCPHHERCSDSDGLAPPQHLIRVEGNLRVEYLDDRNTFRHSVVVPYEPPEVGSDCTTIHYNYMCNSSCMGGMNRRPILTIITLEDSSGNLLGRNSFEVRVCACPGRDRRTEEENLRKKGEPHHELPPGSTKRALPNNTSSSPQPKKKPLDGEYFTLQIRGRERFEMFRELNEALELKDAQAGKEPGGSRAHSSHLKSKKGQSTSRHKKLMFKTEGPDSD
structure (smiles),measurement,setting,value
C/C=C(\C)C(=O)OCC/C=C\CC,outcome,[1],inactive
same,outcome,[2],inactive
same,outcome,[3],inactive
same,outcome,[4],inactive
same,outcome,[5],inactive
same,outcome,[6],inactive
same,outcome,[7],inactive
same,outcome,[8],inactive
same,outcome,[9],inactive
same,outcome,[10],inactive
same,outcome,[11],inactive
same,outcome,[12],inactive
same,outcome,[13],inactive
same,outcome,[14],inactive
same,outcome,[15],inactive
CCC(=O)OCc1ccc(OC)cc1,outcome,[1],inactive
same,outcome,[2],inactive
same,outcome,[3],inactive
same,outcome,[4],inactive
same,outcome,[5],inactive
same,outcome,[6],inactive
same,outcome,[8],inactive
same,outcome,[16],inactive
same,outcome,[17],inactive
same,outcome,[9],inactive
same,outcome,[10],inactive
same,outcome,[11],inactive
same,outcome,[12],inactive
same,outcome,[13],inactive
same,outcome,[14],inactive
same,AC50,[15],31.6 µM (active)
CNC(=C[N+](=O)[O-])NCCSCc1csc(CN(C)C)n1,outcome,[18],inactive
same,outcome,[1],inactive
same,outcome,[3],inactive
same,outcome,[4],inactive
same,outcome,[19],inactive
same,outcome,[6],inactive
same,outcome,[7],inactive
same,outcome,[8],inactive
same,outcome,[17],inactive
same,outcome,[9],inactive
same,outcome,[11],inactive
same,outcome,[12],inactive
same,outcome,[13],inactive
same,outcome,[14],inactive
CN(C)Cc1cc(C(C)(C)C)c(O)c(C(C)(C)C)c1,outcome,[1],inactive
same,outcome,[2],inactive
same,outcome,[4],inactive
same,outcome,[5],inactive
same,outcome,[6],inactive
same,outcome,[7],inactive
same,outcome,[8],inactive
same,outcome,[16],inactive
same,outcome,[17],inactive
same,outcome,[9],inactive
same,outcome,[10],inactive
same,outcome,[11],inactive
same,outcome,[12],inactive
same,AC50,[13],37.8 µM (active)
same,outcome,[14],inactive
same,outcome,[15],inactive
NC(N)=Nc1nc(CSCCC(N)=NS(N)(=O)=O)cs1,outcome,[1],inactive
same,outcome,[2],inactive
same,AC50,[3],153 µM (active)
same,outcome,[4],inactive
same,outcome,[19],inactive
same,outcome,[6],inactive
same,outcome,[7],inactive
same,outcome,[8],inactive
same,outcome,[16],inactive
same,outcome,[9],inactive
same,outcome,[10],inactive
same,outcome,[20],inactive
same,outcome,[11],inactive
same,outcome,[12],inactive
same,outcome,[13],inactive
same,outcome,[14],inactive
same,outcome,[15],inactive
O=C(OCc1ccccc1)c1ccccc1,outcome,[1],inactive
same,outcome,[2],inactive
same,outcome,[3],inactive
same,outcome,[4],inactive
same,outcome,[19],inactive
same,AC50,[5],175 µM (active)
same,outcome,[6],inactive
same,outcome,[7],inactive
same,outcome,[8],inactive
same,outcome,[16],inactive
same,outcome,[17],inactive
same,outcome,[9],inactive
same,outcome,[10],inactive
same,outcome,[20],inactive
same,outcome,[11],inactive
same,outcome,[12],inactive
same,outcome,[13],inactive
same,outcome,[15],inactive
O=C(C(=O)c1ccccc1)c1ccccc1,outcome,[18],inactive
same,outcome,[1],inactive
same,outcome,[3],inactive
same,outcome,[4],inactive
same,outcome,[19],inactive
same,outcome,[5],inactive
same,outcome,[6],inactive
same,outcome,[7],inactive
same,outcome,[17],inactive
same,outcome,[9],inactive
same,outcome,[10],inactive
same,outcome,[11],inactive
same,outcome,[12],inactive
same,outcome,[13],inactive
same,outcome,[14],inactive
same,AC50,[15],11.3 µM (active)
O=C(CC(C(=O)OC1CCCCC1)S(=O)(=O)O)OC1CCCCC1 (stereo not drawn),outcome,[1],inactive
same,outcome,[2],inactive
same,outcome,[4],inactive
same,outcome,[19],inactive
same,outcome,[5],inactive
same,outcome,[6],inactive
same,outcome,[7],inactive
same,outcome,[8],inactive
same,outcome,[17],inactive
same,outcome,[9],inactive
same,outcome,[20],inactive
same,outcome,[11],inactive
same,outcome,[12],inactive
same,outcome,[13],inactive
same,outcome,[14],inactive
same,outcome,[15],inactive
